Common to all, as to experiment: NCI-60 one-dose screen, 48 h (100 = growth as untreated, 0 = no growth, -100 = all killed)
One experiment has as its system NCI-H23 lung. As to conditions: 10 µM unless noted.
Another experiment concerns NCI-H226 lung. Particulars: 10 µM unless noted.
A further experiment has as its system NCI-H322M lung. As to conditions: 10 µM unless noted.
The test system of another experiment is HOP-62 NSCLC. As to conditions: 10 µM unless noted.
The test system of a further experiment is NCI-H460 lung. Particulars: 10 µM unless noted.
For the next experiment, the system named is HOP-92 NSCLC. Particulars: 10 µM unless noted.
The next experiment relates to NCI-H522 lung. As to conditions: 10 µM unless noted.
The next experiment concerns A549/ATCC NSCLC. Particulars: 10 µM unless noted.
In the next experiment the test system is 786-0 renal. As to conditions: 10 µM unless noted.
In a further experiment the test system is COLO 205 colon. Particulars: 10 µM unless noted.
A further experiment deals with DU-145 prostate. As to conditions: 10 µM unless noted.
A further experiment relates to MALME-3M melanoma. As to conditions: 10 µM unless noted.
The test system of the next experiment is MDA-MB-231 breast. As to conditions: 10 µM unless noted.
The next experiment deals with RXF 393 renal. Particulars: 10 µM unless noted.
In another experiment the test system is SF-268 CNS. Particulars: 10 µM unless noted.
In another experiment the test system is SF-295 CNS. As to conditions: 10 µM unless noted.
The test system of a further experiment is SF-539 CNS. Particulars: 10 µM unless noted.
Another experiment deals with M14 melanoma. Particulars: 10 µM unless noted.
The next experiment relates to UACC-257 melanoma. As to conditions: 10 µM.
For a further experiment, the system named is K-562 leukemia. Particulars: 10 µM unless noted.

About 83,000 compounds went through this panel and 20% of them were active in at least one assay; those are over-represented in the sample as a whole.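 Note: values are percent growth. 100 is the growth of untreated cells, values between 100 and 0 indicate rising inhibition; between -100 and 0 indicates cell death.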 Unmarked numbers belong to inactive results. Calls of active or inactive are those of the source. The calls were made as follows: active = growth percent below 10; inactive = the rest.

As for `COc1ccc([C@H]2[C@H](O)C(=O)N2c2cc(OC)c(OC)c(OC)c2)cc1O`, the growth is 31.2% in the experiment on NCI-H23 lung; 19.6% in the experiment on NCI-H226 lung; 51.4% in the experiment with NCI-H322M lung; 18.9% in the experiment on HOP-62 NSCLC; 2.08% (active) with NCI-H460 lung; -8.12% (active) in the experiment with HOP-92 NSCLC. For the same compound, the growth in the experiment with NCI-H522 lung is -38% (active); in the experiment on A549/ATCC NSCLC it was 19.8%; in the experiment with 786-0 renal it was 17.4%; in the experiment on COLO 205 colon it was -73% (active); in the experiment with DU-145 prostate it was 17.4%; in the experiment with MALME-3M melanoma, 59.7%. Moreover, the growth was 28.3% in the experiment on MDA-MB-231 breast; 21.3% with RXF 393 renal; 50.1% in the experiment with SF-268 CNS; 2.84% (active) in the experiment on SF-295 CNS; -16.3% (active) in the experiment with SF-539 CNS; 7.13% (active) in the experiment with M14 melanoma.
On to `COc1cc2c3c(n(CCCN4CCCCC4)c(=O)c2cc1OC)-c1cc2c(cc1C3=O)OCO2`, for which the growth in the experiment on NCI-H23 lung was -91.9% (active); with NCI-H226 lung, -61.6% (active); in the experiment with NCI-H322M lung it was -96.4% (active); in the experiment on HOP-62 NSCLC it was -71.4% (active); with NCI-H460 lung, -84.7% (active); in the experiment on HOP-92 NSCLC it was -77.4% (active). Further, the growth was -80.2% (active) in the experiment with NCI-H522 lung; -58.4% (active) with A549/ATCC NSCLC; -55.9% (active) in the experiment with 786-0 renal; -88.8% (active) with COLO 205 colon; -92.2% (active) in the experiment on DU-145 prostate; -78.5% (active) in the experiment with MALME-3M melanoma. Besides, the growth with MDA-MB-231 breast is -77.1% (active); with RXF 393 renal, -73.9% (active); in the experiment with SF-268 CNS, -55.5% (active); with SF-295 CNS it was -75.6% (active); in the experiment on SF-539 CNS, -89.3% (active); with M14 melanoma, -89.5% (active).
Regarding `CS(=O)(=O)c1nccc(-c2c(-c3ccc(F)c(OCCc4ccc(F)cc4)c3)nc3sccn23)n1`, the growth in the experiment on NCI-H23 lung was 10.7%; in the experiment on NCI-H226 lung, 78.1%; in the experiment with NCI-H322M lung, -89.1% (active); in the experiment with HOP-62 NSCLC, 15.1%; in the experiment with NCI-H460 lung, -56% (active); in the experiment with HOP-92 NSCLC, -26.3% (active). For the same compound, the growth is -74.5% (active) with NCI-H522 lung; 83.5% with A549/ATCC NSCLC; 87.3% with 786-0 renal; 86.9% in the experiment on COLO 205 colon; -91.6% (active) with DU-145 prostate; 91.7% with MALME-3M melanoma. The growth in the experiment with MDA-MB-231 breast is 1.19% (active); in the experiment on RXF 393 renal it was 77.7%; with SF-268 CNS, 82.8%; with SF-295 CNS, 89%; in the experiment on SF-539 CNS, 76.3%; in the experiment with UACC-257 melanoma it was -81.4% (active). The growth in the experiment on M14 melanoma is 83.9%.
`COc1cc2c3c(n(CCCNCC4CC4)c(=O)c2cc1OC)-c1cc2c(cc1C3=O)OCO2`: the growth in the experiment on NCI-H23 lung was -52.6% (active); with NCI-H226 lung, 61.9%; with NCI-H322M lung, 66.9%; in the experiment on HOP-62 NSCLC, -85.8% (active); with NCI-H460 lung, -58.7% (active); with HOP-92 NSCLC it was 90.8%. The growth in the experiment on NCI-H522 lung was -66.1% (active); in the experiment with A549/ATCC NSCLC, -85.1% (active); in the experiment on 786-0 renal, -98.2% (active); with COLO 205 colon, 38%; with DU-145 prostate, -52.9% (active); in the experiment on MALME-3M melanoma, 71.1%. For the same compound, the growth in the experiment on MDA-MB-231 breast is -73.6% (active); in the experiment with RXF 393 renal, 43.9%; in the experiment with SF-268 CNS it was 45.6%; in the experiment with SF-295 CNS, 22.3%; in the experiment with SF-539 CNS, -88% (active); in the experiment on M14 melanoma, 31.9%.
Take `O=C1c2cc(Br)ccc2-n2c1nc1cc(Br)ccc1c2=O`: the growth is 58.6% in the experiment with NCI-H23 lung; 78.3% with NCI-H226 lung; 88.7% in the experiment on NCI-H322M lung; 82.3% in the experiment with HOP-62 NSCLC; 85.4% in the experiment with NCI-H460 lung; 134% with HOP-92 NSCLC. Further, the growth in the experiment with NCI-H522 lung is 68.9%; in the experiment with A549/ATCC NSCLC it was 67.1%; with 786-0 renal, 88.5%; with DU-145 prostate, 74.1%; with K-562 leukemia it was 73.9%; in the experiment with MALME-3M melanoma, 44.1%. Moreover, the growth was 75.5% in the experiment with MDA-MB-231 breast; 97.6% in the experiment with RXF 393 renal; 78% with SF-268 CNS; 87% in the experiment with SF-295 CNS; 92.4% in the experiment on SF-539 CNS; 43.1% with UACC-257 melanoma. Further, in the experiment with M14 melanoma, the growth is 72.2%.
`COc1ccc(-c2cc(-c3ccc(Cl)cc3)nc3nc(N)nn23)cc1`: the growth was 108% in the experiment with NCI-H23 lung; 99.6% in the experiment on NCI-H226 lung; 102% with NCI-H322M lung; 107% in the experiment on HOP-62 NSCLC; 107% in the experiment on NCI-H460 lung; 102% with HOP-92 NSCLC. For the same compound, the growth with NCI-H522 lung was 93.9%; in the experiment with A549/ATCC NSCLC, 93.8%; with 786-0 renal, 87.7%; with DU-145 prostate, 101%; with K-562 leukemia it was 116%; in the experiment on MALME-3M melanoma, 118%. The growth with MDA-MB-231 breast is 104%; in the experiment on RXF 393 renal, 91.8%; with SF-268 CNS, 89.9%; with SF-295 CNS, 97.3%; in the experiment on SF-539 CNS, 95.5%; with UACC-257 melanoma, 109%. Also, in the experiment on M14 melanoma, the growth was 117%.
In the case of `COc1ccc(-c2nn(-c3ccccc3)cc2/C=C/C(=O)c2ccc(NC(=O)CCCCCCC(=O)NO)cc2)cc1`, the growth is 113% in the experiment with NCI-H23 lung; 112% in the experiment on NCI-H226 lung; 96.3% in the experiment on NCI-H322M lung; 107% in the experiment with HOP-62 NSCLC; 108% in the experiment with NCI-H460 lung; 125% in the experiment with HOP-92 NSCLC. Besides, the growth with NCI-H522 lung is 92.4%; with A549/ATCC NSCLC it was 96%; with 786-0 renal it was 69.8%; in the experiment with DU-145 prostate, 97.6%; with K-562 leukemia, 84.6%; in the experiment with MALME-3M melanoma, 137%. Further, the growth in the experiment with MDA-MB-231 breast was 99%; in the experiment with RXF 393 renal it was 63.8%; in the experiment on SF-268 CNS it was 108%; with SF-295 CNS it was 119%; in the experiment on SF-539 CNS it was 105%; with UACC-257 melanoma, 114%.
On to `NC(=S)N/N=C(/C=C/c1cn(-c2ccccc2)nc1-c1ccc(Cl)cc1)c1cc2ccccc2oc1=O`, for which the growth in the experiment on NCI-H23 lung is 46.5%; in the experiment with NCI-H226 lung, 62.2%; with NCI-H322M lung it was 60%; in the experiment with HOP-62 NSCLC, 43%; with NCI-H460 lung, 18.3%; in the experiment on HOP-92 NSCLC, 70.2%. Moreover, the growth was 46.9% in the experiment with NCI-H522 lung; 41.4% in the experiment with A549/ATCC NSCLC; 58.1% with 786-0 renal; 57.7% in the experiment with DU-145 prostate; 20.8% with K-562 leukemia; 71.2% in the experiment on MALME-3M melanoma. Further, the growth in the experiment with MDA-MB-231 breast was 48.9%; in the experiment on RXF 393 renal it was 106%; with SF-268 CNS, 52.9%; with SF-295 CNS it was 25.2%; in the experiment on SF-539 CNS, 51.1%; with UACC-257 melanoma, 76.3%. Moreover, the growth in the experiment with M14 melanoma was 54.1%.

Values taken from PubChem BioAssay (NCI).
